Where “and” joins values, the source holds several entries; their conditions need not be identical. Equal values may be shown once. Compounds without any hit were thinned out: in the full panel of roughly 83,000, 20% have a hit.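 Compound tested at a single concentration for 48 hours in 96-well plates; a percent growth value below 10 was scored as active.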 Unmarked numbers belong to inactive results. Calls of active or inactive are those of the source.

For the test, the system named is MDA-MB-468 breast. The test can be described thus: NCI-60 one-dose screen, 48 h (100 = growth as untreated, 0 = no growth, -100 = all killed). The following applies: 10 µM unless noted.
Consider `O=C(NCc1ccccc1)c1cccc([N+](=O)[O-])c1`, for which the growth is 93.8%.
The value for `O=C(O)CN1C(=O)CCC1=O` was 108%; that for `CCc1c(C)[nH]c(=O)c(C(N)=O)c1C#N` was 105%.
The figure for `Oc1ccc(Cl)cc1CNc1nc2ccccc2[nH]1` is 102%.
For `C=C1C(=O)O[C@H]2[C@H]1CC/C(COC(=O)NCc1ccc(Cn3c(=O)sn(CCCl)c3=O)cc1)=C\CC[C@@]1(C)O[C@@H]21`, the growth is 5.52% (active).
For `CN1CCN(c2ccc(C(=O)/C=C/c3ccc(Cl)c(C(F)(F)F)c3)cc2)CC1`, the growth is 18.4%.
The figure for `O=C(O)C(Cc1ccc(OS(=O)(=O)Cc2ccccc2)cc1)NS(=O)(=O)Cc1ccccc1` (stereo not given) is 105% and 117%; for `O=S(=O)(Nc1ccc2c(c1)OCO2)c1ccc(-c2cnc(C3CC3)o2)cc1` it is -3.85% (active).
The value for `COc1cc(CC(=O)c2ccc(O)c(OC)c2)ccc1O` was 101%.
As for `CCOC(=O)C/C(=N\Nc1cc(=O)[nH]c2ccc(Cl)cc12)C(=O)OCC`, the growth is 98.6%.
For `CC[C@@]12C=CCN3CC[C@]4(c5cc(NC(=O)COc6cc(OCC(=O)Nc7cc8c(cc7OC)N(C)[C@H]7[C@@](O)(C(=O)OC)[C@H](OC(C)=O)[C@]9(CC)C=CCN%10CC[C@]87[C@@H]%109)cc7oc(-c8ccccc8)cc(=O)c67)c(OC)cc5N(C)[C@@H]4[C@](O)(C(=O)OC)[C@H]1OC(C)=O)[C@H]32`, the growth is 72%.
The figure for `COc1ccc(-c2nc(NN)c3c(C)nn(-c4ccc(F)cc4)c3n2)cc1` is 25.8%; for `COc1ccc(/C=C2/C(=O)N=C3N2NC(c2ccccc2)=CN3c2ccccc2)cc1` it is 88.9%; for `O=C(Nc1ccc(Br)cc1)Nc1cccc(Br)c1` it is 27.2%.
The figure for `COc1cc2c(c(OC)c1OC)C(=O)CC(c1cccc(C(=O)Nc3ccc(C#N)cc3)c1)O2` (stereo not given) is 58.9%; for `COc1ccc(NC(=O)c2ccc(Cl)cc2Cl)cc1` it is 96.5%.
The figure for `CCOC(=O)c1nn(-c2ccc(C)cc2)c(=O)c2c(N)c(C#N)c(-c3ccc(OC)cc3)cc12` is 102%; for `COC(=O)c1ccccc1Cl` it is 109%; for `Clc1ccc(Cc2nc3ccccc3s2)cc1` it is 104%.
Take `CCOc1cccc(/C=N\Nc2nc(=O)cc(C(=O)OC)s2)c1O`: the growth was 49.9%.
The figure for `CC(=O)Nc1ccc(S(=O)(=O)N/N=C(\C)c2ccc(C)cc2C)cc1` is 112%; for `COc1ccc(-c2nnc3n(C)c(=O)c4ccccc4n23)cc1O` it is -2.48% (active); for `CC(C)c1ccc(Nc2n[nH]c(=S)s2)cc1` it is 107%.
Consider `COc1ccc(C)c2sc(N(Cc3cccnc3)C(=O)c3ccc(C#N)cc3)nc12`, for which the growth is -13.4% (active).
The figure for `NC(Cc1ccc(O)cc1)C(=O)N/N=C/c1ccccc1O` (stereo not given) is 108%.
Consider `COc1ccc(CCNC2=CC(=O)CCC2)cc1OC`, for which the growth was 109%.
In the case of `COc1ccc(CC(C#N)c2ccc(Cl)cc2)cc1` (stereo not given), the growth is 24%.
As for `Cc1nc(Nc2ccc(S(=O)(=O)Nc3cc(C)on3)cc2)c2ccccc2n1`, the growth is 104%.
The figure for `O=C(/C=C/C=C/c1ccc2c(c1)OCO2)N/N=C\c1ccc(O)cc1O` is -2.83% (active); for `CCCCCCCCn1ccc2cc(NC(=O)Cn3cc(CN4CCC(C)CC4)nn3)ccc21` it is -52.9% (active); for `COc1ccc(C(=O)C(Br)C(Br)C(=O)O)cc1` (stereo not given) it is 93%.
The value for `Clc1ccc2oc3c(OCCCn4ccnc4)c4ccccc4nc3c2c1` was 66.5%.
The figure for `CC[C@]1(O)CC2CN(CCc3c([nH]c4ccccc34)C(C(=O)OC)(c3cc4c(cc3OC)N(C=O)[C@H]3[C@@](O)(C(=O)OC)[C@H](OC(C)=O)[C@]5(CC)[C@@H]6C[C@@H]6CN6CC[C@]43[C@@H]65)C2)C1` (stereo not given in full) is 22.9%; for `CCCC[N+](C)(N)CCCC` it is 106%.
`CCNC(=O)Oc1ccc(/C(=C(/C)c2ccc(Cl)cc2)c2ccc(OCCN(C)C)cc2)cc1`: the growth is 67%.
Take `C=C1C(=O)O[C@H]2[C@H]1CC/C(COC(=O)CSCC(=O)OC/C1=C/CC[C@@]3(C)O[C@H]3[C@H]3OC(=O)C(=C)[C@@H]3CC1)=C\CC[C@@]1(C)O[C@@H]21`: the growth was -1.97% (active).
The value for `CNCCCNc1nc2ccccc2c2c(=O)c3cc(F)ccc3sc12` was -57.3% (active).
As for `CC1CN(C2CCCCC2)C(=O)NC1=O` (stereo not given), the growth was 108%.
The value for `COc1c(B(O)O)cccc1-c1nc2ccc3[nH]ncc3c2c2c1C1CCC2C1` (stereo not given) was 89.9%.
The figure for `CCN(CC)CCCCNc1c2ccc(Cl)cc2nc2ccc(OC)cc12` is -42.7% (active).

For the origin of these results see PubChem BioAssay (NCI).
